This is part of a sample that, as a whole, favours compounds with a hit. Of some 83,000 tested, about 20% had one in any assay.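 Testing used 96-well plates and a 48-hour single-concentration exposure. Example: -40 means 40% of the starting cells died.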 Active and inactive are the calls of the source. The calls were made as follows: active = growth percent below 10; inactive = the rest.
Experiments:
Assay in all cases: NCI-60 one-dose screen, 48 h (100 = growth as untreated, 0 = no growth, -100 = all killed)
Settings in all cases: 10 µM unless noted
HCT-15 colon = tested on: HCT-15 colon
HT29 colon = tested on: HT29 colon
SNB-75 CNS = tested on: SNB-75 CNS
SNB-19 CNS = tested on: SNB-19 CNS
U251 CNS = tested on: U251 CNS
PC-3 prostate = tested on: PC-3 prostate
SK-MEL-5 melanoma = tested on: SK-MEL-5 melanoma
LOX IMVI melanoma = tested on: LOX IMVI melanoma
UACC-62 melanoma = tested on: UACC-62 melanoma
SK-MEL-28 melanoma = tested on: SK-MEL-28 melanoma

Measured: growth

O=C1C(Cl)=C(Nc2ccc(Nc3ccccc3)c(NC3=C(Cl)C(=O)c4ccccc4C3=O)c2)C(=O)c2ccccc21
inactive: HCT-15 colon 56.2% | HT29 colon 66.4% | SNB-75 CNS 81.3% | SNB-19 CNS 52.3% | U251 CNS 33.5% | PC-3 prostate 48% | SK-MEL-5 melanoma 90.9% | LOX IMVI melanoma 63.3%

N=C(N)N=Nc1ccc(NN=C(N)N)c2ccccc12
inactive: HCT-15 colon 110% | HT29 colon 99.3% | SNB-75 CNS 73.1% | SNB-19 CNS 51.7% | U251 CNS 35.5% | PC-3 prostate 87.8% | SK-MEL-5 melanoma 138% | UACC-62 melanoma 102% | LOX IMVI melanoma 103% | SK-MEL-28 melanoma 113%

CCOC(=O)C1=C(C(F)(F)F)NC(=S)NC1CN1C(=O)c2ccccc2C1=O (configuration not stated)
inactive: HCT-15 colon 109% | HT29 colon 108% | SNB-75 CNS 104% | SNB-19 CNS 112% | U251 CNS 102% | PC-3 prostate 90.5% | SK-MEL-5 melanoma 103% | UACC-62 melanoma 101% | LOX IMVI melanoma 105% | SK-MEL-28 melanoma 108%

O=C(/C=C/c1c[nH]c2ccccc12)c1cc2ccccc2o1
inactive: HCT-15 colon 83.3% | HT29 colon 98.9% | SNB-75 CNS 92% | SNB-19 CNS 96.2% | U251 CNS 98.2% | PC-3 prostate 75.6% | SK-MEL-5 melanoma 102% | UACC-62 melanoma 87.6% | LOX IMVI melanoma 91.7% | SK-MEL-28 melanoma 96.6%

O=C1c2cc([N+](=O)[O-])ccc2-c2cc(Cl)c(NC(=O)C(F)(F)F)cc21
inactive: HCT-15 colon 95.4% | HT29 colon 108% | SNB-75 CNS 91.1% | SNB-19 CNS 106% | U251 CNS 110% | PC-3 prostate 94.8% | SK-MEL-5 melanoma 100% | UACC-62 melanoma 101% | SK-MEL-28 melanoma 106%

N#Cc1ccc(NC2c3ccccc3CC2O)cc1 (configuration not stated)
inactive: HCT-15 colon 101% | HT29 colon 110% | SNB-75 CNS 91.5% | SNB-19 CNS 109% | U251 CNS 113% | PC-3 prostate 98.8% | SK-MEL-5 melanoma 102% | UACC-62 melanoma 99.1% | SK-MEL-28 melanoma 109%

O=C(O)c1occ(Cl)c1Cl
inactive: HCT-15 colon 105% | HT29 colon 122% | SNB-75 CNS 99.2% | SNB-19 CNS 109% | U251 CNS 104% | PC-3 prostate 109% | SK-MEL-5 melanoma 113% | LOX IMVI melanoma 99.7% | SK-MEL-28 melanoma 116%

CCCCCCCCCCCC(=O)OC(C)C(=O)Nc1ccccc1 (configuration not stated)
inactive: HCT-15 colon 97% | HT29 colon 99.7% | SNB-75 CNS 71.9% | SNB-19 CNS 95.1% | U251 CNS 97.7% | PC-3 prostate 90.3% | SK-MEL-5 melanoma 118% | UACC-62 melanoma 100% | SK-MEL-28 melanoma 108%

Cc1ccc(C(=O)Nc2ccc(CN3CCN(C)CC3)c(C(F)(F)F)c2)cc1C#Cc1cnc(N)c2ccc(C#N)cc12
inactive: HCT-15 colon 23.2% | HT29 colon 10.5% | SNB-75 CNS 51.5% | SNB-19 CNS 63.3% | U251 CNS 48.9% | PC-3 prostate 51.7% | SK-MEL-5 melanoma 13.5% | LOX IMVI melanoma 21% | SK-MEL-28 melanoma 12.9%

COc1ccc2sc(-n3nc4nc5n(c(=O)c4c3N)-c3ccccc3Sc3ccccc3-5)nc2c1
inactive: HCT-15 colon 82.6% | HT29 colon 73.6% | SNB-75 CNS 73.8% | SNB-19 CNS 79.7% | U251 CNS 82.2% | PC-3 prostate 48.7% | UACC-62 melanoma 64.1% | LOX IMVI melanoma 79.8% | SK-MEL-28 melanoma 92.6%

Oc1ccccc1/C=N/N=C\c1ccccc1Cl
inactive: HCT-15 colon 95.5% | HT29 colon 97.5% | SNB-75 CNS 86.7% | SNB-19 CNS 91.5% | U251 CNS 93.4% | PC-3 prostate 88.1% | UACC-62 melanoma 92.1% | LOX IMVI melanoma 86.2% | SK-MEL-28 melanoma 105%

CC(C)CSc1nc(-c2ccc(F)cc2)c(C#N)c(N2CCCCC2)n1
inactive: HCT-15 colon 92.2% | HT29 colon 87.6% | SNB-75 CNS 100% | SNB-19 CNS 104% | U251 CNS 93% | PC-3 prostate 82% | SK-MEL-5 melanoma 94.3% | LOX IMVI melanoma 92.9% | SK-MEL-28 melanoma 94.3%

COc1cc([C@@H]2c3cc4c(cc3[C@H](O)[C@H]3COC[C@@H]23)OCO4)cc(OC)c1OC
inactive: HCT-15 colon 59.1% | HT29 colon 79.1% | SNB-75 CNS 58% | SNB-19 CNS 76.9% | U251 CNS 77.4% | PC-3 prostate 63.8% | SK-MEL-5 melanoma 51% | LOX IMVI melanoma 75.7% | SK-MEL-28 melanoma 69.4%

Cc1c(CN(C)C)cc(C(C)C)cc1C(C)C
inactive: HCT-15 colon 113% | HT29 colon 86.4% | SNB-75 CNS 96.7% | SNB-19 CNS 102% | U251 CNS 100% | PC-3 prostate 109% | UACC-62 melanoma 106% | LOX IMVI melanoma 98.7% | SK-MEL-28 melanoma 107%

Cc1ccc(NCc2cn(-c3ccc(C(=O)O)cc3)nc2-c2ccc(C(=O)O)cc2)cc1
inactive: HCT-15 colon 110% | HT29 colon 97.4% | SNB-75 CNS 96.7% | SNB-19 CNS 104% | U251 CNS 97.1% | PC-3 prostate 106% | UACC-62 melanoma 103% | LOX IMVI melanoma 94.6% | SK-MEL-28 melanoma 112%

CC(CCN1CCN(CCC(C)CC(C)(C)C)C1CC(C)CC(C)(C)C)CC(C)(C)C (configuration not stated)
inactive: HCT-15 colon 87.5% | HT29 colon 39.4% | SNB-75 CNS 80.7% | SNB-19 CNS 102% | U251 CNS 91.6% | PC-3 prostate 56.7% | UACC-62 melanoma 103% | LOX IMVI melanoma 81.8% | SK-MEL-28 melanoma 105%

C/C=C/C/C=C/[C@H](C)C[C@H](O)[C@@H]1C[C@@H]2O[C@H]2/C=C/[C@H](O)[C@@H](O)/C=C/C[C@H](C)CC(=O)O1
inactive: HCT-15 colon 66.1% | HT29 colon 68.4% | SNB-75 CNS 90.9% | SNB-19 CNS 97.4% | U251 CNS 87.4% | PC-3 prostate 115% | SK-MEL-5 melanoma 72.9% | LOX IMVI melanoma 88.3% | SK-MEL-28 melanoma 101%

O=C1/C(=C\c2cn(-c3nc(N4CCOCC4)nc(N4CCOCC4)n3)c3ccccc23)c2ccccc2N1c1c(Cl)cccc1Cl
inactive: HCT-15 colon 64.5% | HT29 colon 73.9% | SNB-19 CNS 69.6% | U251 CNS 53.5% | PC-3 prostate 24.3% | UACC-62 melanoma 46.6% | LOX IMVI melanoma 69.8% | SK-MEL-28 melanoma 77.2%
active: SNB-75 CNS 0.936%

COc1cccc(NC(=O)NCCNc2nccc(-c3c(-c4ccc(F)cc4)nc4sccn34)n2)c1
inactive: HCT-15 colon 56.4% | HT29 colon 39.8% | SNB-75 CNS 48.3% | SNB-19 CNS 86.3% | U251 CNS 77.6% | PC-3 prostate 89.9% | UACC-62 melanoma 68.2% | LOX IMVI melanoma 72.6% | SK-MEL-28 melanoma 92.2%

COc1ccc(-c2nnc(SCC(=O)Nc3ccc(C(=O)/C=C/c4cc(OC)c(OC)c(OC)c4)cc3)n2-c2ccccc2)cc1OC
inactive: PC-3 prostate 10.9% [100 µM] | SK-MEL-28 melanoma 18.3% [100 µM]
active: HCT-15 colon 8.91% [100 µM] | HT29 colon 3.6% [100 µM] | SNB-75 CNS -22% [100 µM] | SNB-19 CNS -19.9% [100 µM] | U251 CNS -96.9% [100 µM] | UACC-62 melanoma -42.9% [100 µM] | LOX IMVI melanoma -88.5% [100 µM]

COc1ccc(-c2nc(Nc3nc4ccccc4[nH]3)nc(N)c2C#N)cc1
inactive: HCT-15 colon 101% | HT29 colon 96% | SNB-75 CNS 84.9% | SNB-19 CNS 98.1% | U251 CNS 110% | PC-3 prostate 88.1% | SK-MEL-5 melanoma 95.3% | LOX IMVI melanoma 93.9% | SK-MEL-28 melanoma 114%

COc1cc2c(cc1OC)C(Cc1cc(OC)c(OC)cc1[N+](=O)[O-])=NCC2
inactive: HCT-15 colon 95.8% | HT29 colon 50.9% | SNB-75 CNS 88.2% | SNB-19 CNS 94.3% | U251 CNS 77.4% | PC-3 prostate 69.2% | SK-MEL-5 melanoma 93.6% | LOX IMVI melanoma 75.1% | SK-MEL-28 melanoma 92.7%

Nc1ccc(N=Nc2ccccc2)c2cc(S(=O)(=O)O)ccc12
inactive: HCT-15 colon 104% | HT29 colon 94.6% | SNB-75 CNS 82.5% | SNB-19 CNS 101% | U251 CNS 101% | PC-3 prostate 96% | UACC-62 melanoma 103% | LOX IMVI melanoma 97.7% | SK-MEL-28 melanoma 118%

CCCCCCCCCCCCOC(=N)N(C)C
inactive: HCT-15 colon 96.7% | HT29 colon 102% | SNB-75 CNS 85.8% | SNB-19 CNS 96.1% | U251 CNS 94.8% | PC-3 prostate 91.4% | UACC-62 melanoma 93.9% | LOX IMVI melanoma 74.2% | SK-MEL-28 melanoma 106%

COc1ccc(Cn2cc3c(c2-c2ccccc2)CCc2cnoc2-3)cc1OC
inactive: HCT-15 colon 32% | HT29 colon 16.5% | SNB-19 CNS 50.3% | U251 CNS 36.8% | PC-3 prostate 26.5% | SK-MEL-5 melanoma 10.5% | LOX IMVI melanoma 43.3% | SK-MEL-28 melanoma 58.6%
active: SNB-75 CNS -11.1%

COC(=O)c1ccc2[nH]c(O)c(C(=Nc3ccc(N(C)C(=O)CN4CCN(C)CC4)cc3)c3cccc(OC)c3)c2c1
inactive: SNB-19 CNS 12.7% | U251 CNS 11.7% | PC-3 prostate 20.3% | SK-MEL-28 melanoma 19.5%
active: HCT-15 colon 7.72% | HT29 colon -2.16% | SNB-75 CNS -2.49% | SK-MEL-5 melanoma 6.71% | LOX IMVI melanoma 8.47%

O=C(O)c1ccc(-c2nn(-c3ccc(C(=O)O)cc3)cc2CNc2ccc(Br)cc2)cc1
inactive: HCT-15 colon 100% | HT29 colon 99% | SNB-75 CNS 97.6% | SNB-19 CNS 105% | U251 CNS 106% | PC-3 prostate 101% | UACC-62 melanoma 97.6% | LOX IMVI melanoma 102% | SK-MEL-28 melanoma 103%

CCCCCCCCCCC(C[N+](C)(C)C/C=C/c1ccccc1)C(O)c1ccccc1 (configuration not stated)
active: HT29 colon -79.8% | SNB-75 CNS 5.59% | U251 CNS -93.9% | PC-3 prostate -29.9%
inactive: HCT-15 colon 79.1% | SNB-19 CNS 35.8% | SK-MEL-5 melanoma 30.6% | SK-MEL-28 melanoma 21.2%

COc1ccc(OC)c(Cn2cc3c(c2)-c2oncc2CC3)c1
active: SNB-75 CNS -1.67%
inactive: HCT-15 colon 31.1% | HT29 colon 22.3% | SNB-19 CNS 50.6% | U251 CNS 37.8% | PC-3 prostate 45.5% | SK-MEL-5 melanoma 20% | LOX IMVI melanoma 35.4% | SK-MEL-28 melanoma 50.1%

Reference: PubChem BioAssay (NCI)
